This is part of a sample that, as a whole, favours compounds with a hit. Of some 79,000 tested, about 15% had one in any assay. Cut-off read from the data, not from the text of the source: active = growth inhibition above about 70%; inactive = the rest.
Assays:
[1] = NCI Yeast Anticancer Drug Screen. Data for the rad50 strain (AID 155);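 note: 0% = growth of vehicle-only cultures of the same strain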; conditions: S. cerevisiae rad50 strain growth inhibition; at 50.0 µM; active compounds read high
In short: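 Growth of the mutant yeast was measured after compound exposure and referenced to vehicle-treated cultures.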

[2] = NCI Yeast Anticancer Drug Screen. Data for the mec2-1 strain (AID 157); conditions: S. cerevisiae mec2-1 strain, at 50.0 µM, active compounds read high
In short: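 Cells of the genetically defined mec2-1 yeast strain are incubated with test compound. Inhibition of growth is calculated against vehicle-treated controls.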

[3] = NCI Yeast Anticancer Drug Screen. Data for the sgs1 mgt1 strain (AID 161);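 note: 0% = growth of cultures given vehicle only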; conditions: S. cerevisiae sgs1 mgt1 strain, at 50.0 µM, active compounds read high
In short: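 Read-out: growth inhibition vs vehicle controls. Cells: mutant yeast strain deficient in DNA damage repair.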

[4] = NCI Yeast Anticancer Drug Screen. Data for the cln2 rad14 strain (AID 165);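 note: 0% = growth equal to vehicle treated cultures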; conditions: S. cerevisiae cln2 rad14 strain, at 50.0 µM, active compounds read high
In short: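 The screen exposed genetically defined yeast (cln2 rad14) to test compounds and scored growth inhibition relative to vehicle-treated controls.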

[5] = NCI Yeast Anticancer Drug Screen. Data for the bub3 strain (AID 167); conditions: S. cerevisiae bub3 mutant strain, at 50.0 µM, active compounds read high
In short: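 Whole-cell yeast assay. The mutant strain was incubated with compounds, and growth inhibition was determined by comparison with vehicle-treated cells.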

[6] = NCI Yeast Anticancer Drug Screen. Data for the mlh1 rad18 strain (AID 175); conditions: S. cerevisiae mlh1 rad18 strain growth inhibition; at 50.0 µM; active compounds read high
In short: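 Compound-treated yeast growth, normalised to vehicle controls. Strain bears defined DNA repair mutations.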

Measured: growth inhibition

[N-]=[N+]=CC(=O)C1OC1c1ccc2ccccc2c1 (stereo not given)
inactive: [1] 0.8% | [2] 21.6% | [3] 0.8% | [4] 1.5% | [5] 14.3% | [6] 22.9%

Cc1ccc2c(c1)[nH]c1ccccc12
inactive: [1] 15.3% | [2] 13.7% | [3] 26.2% | [4] -14.2% | [5] 22.6% | [6] 23.9%

COc1ccc(CCN/C=C(\C)C(=O)c2ccc(F)cc2)cc1OC
inactive: [1] 11.2% | [2] -4.6% | [3] -13.6% | [4] -29.2% | [5] -13.9% | [6] -4.5%

COC(=O)c1nc(N)nc(C(=O)OC)c1C(=O)c1ccncc1
inactive: [1] -12.2% | [2] -19.9% | [3] 0.1% | [4] -16.1% | [5] -24.9% | [6] -4.45%

NNc1nc2ccccc2c(=O)n1NC(=O)C(=O)Nc1cccc(C(F)(F)F)c1
inactive: [1] -0.35% | [2] 17.6% | [3] -3.9% | [4] -38.6% | [5] -6.15% | [6] 31.4%

Cn1ccc2c(C(=O)c3ccccc3)cccc2c1=O
inactive: [1] 7.75% | [2] -5.7% | [3] -4.75% | [4] 9.7% | [5] 0.5% | [6] -10.5%

Fc1ccc(F)c(C2SCc3nc4ccccc4n32)c1 (stereo not given)
inactive: [1] 19.4% | [2] 19.1% | [3] 33.1% | [4] 25.1% | [5] 16.6% | [6] 24.6%

Cc1cc(NS(=O)(=O)c2ccc(NC(=O)c3ccc(Cl)c4c(Nc5ccc(S(N)(=O)=O)cc5)c5ccccc5nc34)cc2)no1
inactive: [1] 34% | [2] 36.8% | [3] 33.5% | [4] 46.2% | [5] 31.4% | [6] 68.1%

Cn1ncc2c(NCc3ccccc3)ncnc21
inactive: [1] 13.2% | [2] 3.15% | [3] 23.1% | [4] -44% | [5] 2.7% | [6] 0.5%

O=C1C(N=Cc2c(O)ccc3ccccc23)CON1C(c1ccccc1)(c1ccccc1)c1ccccc1 (stereo not given)
inactive: [1] 55.5% | [2] 37.5% | [3] 28.9% | [4] 20.1% | [5] 3.55% | [6] 40.5%

CCCCCCCCCCCCCCCCS(=O)(=O)N/N=C/c1ccc2c(c1)OCO2
inactive: [1] 13.9% | [2] 3% | [3] 3.5% | [4] 4.05% | [5] -0.55% | [6] -3.25%

CC(C)CC(NC(=O)C(C)NC(=O)C(NC(=O)OCc1ccccc1)C(C)O)C(=O)NC(CC(C)C)C(=O)NCC(=O)NN (stereo not given)
inactive: [1] 12.1% | [2] 1.9% | [3] 0.05% | [4] -0.3% | [5] -5.1% | [6] -15.6%

Cc1cc2c(c(C(N)=O)c1C)-c1cccc(Cl)c1C2=O
inactive: [1] 13.1% | [2] 12.2% | [3] 9.7% | [4] 11% | [5] 1.35% | [6] -1.3%

CC(C)/C=C(/CC(C)C)C(CCC(=O)Nc1ccccc1)C(=O)Nc1ccccc1 (stereo not given)
inactive: [1] 7.9% | [2] 27.7% | [3] 4.1% | [4] 10% | [5] 1.8% | [6] 35.2%

CC(=O)CCCCO
inactive: [1] -6.8% | [2] -2.5% | [3] 10.8% | [4] -8.55% | [5] 2.8% | [6] -18.1%

ClCCOC(c1ccc(Cl)cc1)c1ccc(Cl)cc1
inactive: [1] -1.6% | [2] 3.5% | [3] -4.55% | [4] -12.9% | [5] 0.45% | [6] 19.8%

CCOC(=O)/C(C)=C(/O)C(=O)OCC
inactive: [1] -45.2% | [2] -56.3% | [3] -22% | [4] -7.05% | [5] -40.2% | [6] -27.9%

C[N+](C)(Cc1cccc(Cl)c1)c1nnn[n-]1
inactive: [1] -9.75% | [2] -18.9% | [3] -7.05% | [4] -22.6% | [5] -7.4% | [6] -9.5%

CN(C)CCC(=O)c1cccnc1
inactive: [1] 9.9% | [2] -17.1% | [3] -3.35% | [4] -4.8% | [5] 5.65% | [6] -1.2%

CC1(C)Cc2ccccc2C(C)(Cl)C(=O)N1 (stereo not given)
inactive: [1] -10.8% | [2] 0.3% | [3] 6.4% | [4] 17.9% | [5] -26.9% | [6] 17.8%

NC(CCCCn1nnc2c(=O)[nH]cnc21)C(=O)O (stereo not given)
inactive: [1] -12.3% | [2] -26.2% | [3] 6% | [4] -36.9% | [5] 7.1% | [6] -15.6%

Cc1ccc(C(O)(c2ccc(C)cc2)C2CCCCC2=C(c2ccccc2)c2ccccc2)cc1 (stereo not given)
inactive: [1] 10.8% | [2] 3.45% | [3] -14.2% | [4] -7.35% | [5] -0.25% | [6] 15.2%

CN(C)CC(=O)N1CCc2c([nH]c3ccccc23)C1c1cccnc1 (stereo not given)
inactive: [1] -44.9% | [2] -10.2% | [3] 3.6% | [4] -3.1% | [5] -15.3% | [6] -16.9%

CN1CCCN(C(=O)N(c2ccccc2)c2ccccc2)CC1
inactive: [1] -19.3% | [2] -12.8% | [3] 7.45% | [4] -3.6% | [5] -5.65% | [6] 7.4%

Cc1nc2c(=O)[nH]c(=S)[nH]c2[nH]c1=O
inactive: [1] -15.2% | [2] -28% | [3] -2.1% | [4] 12.5% | [5] -1.3% | [6] -1%

N#CCCNCCC[Si]12OCCN(CCO1)CCO2
inactive: [1] 6.5% | [2] 1.35% | [3] 10.5% | [4] 56.9% | [5] 7.15% | [6] 2.4%

O=[N+]([O-])c1cc(/C=N/NS(=O)(=O)c2ccc(F)cc2)c(O)c([N+](=O)[O-])c1
inactive: [1] 10.2% | [2] -11.2% | [3] -14.6% | [4] 3.65% | [5] 0.35% | [6] 9%

CC(=O)c1sc(/N=C\c2c(O)c3ccccc3oc2=O)nc1C
inactive: [1] -53.5% | [2] -49.6% | [3] -40.2% | [4] -3.25% | [5] -36.2% | [6] -33.8%

NCC1CCCCO1 (stereo not given)
inactive: [1] 7% | [2] 5.1% | [3] 14.2% | [4] -4.1% | [5] -16.7% | [6] -4.65%

O=C(O)NC(c1ccccc1)C(NC(=O)c1ccccc1)c1ccccc1 (stereo not given)
inactive: [1] -0.45% | [2] -4.1% | [3] 5.75% | [4] 7.15% | [5] -7.35% | [6] 31.4%

CC1=CC(=O)C=CC1=Nc1ccc(N(C)C)cc1
inactive: [1] 19.3% | [2] 32.6% | [3] 47.9% | [4] 9.35% | [5] 39.4% | [6] 16.4%

O/N=C(/CC(O)(c1ccccc1)c1ccccc1)c1ccccc1
inactive: [1] 22.6% | [2] -6.8% | [3] 7.8% | [4] -15.4% | [5] -17.9% | [6] 27.4%

CC(=O)C[n+]1ccccc1Sc1ccc(Cl)cc1
inactive: [1] 12.6% | [2] -9.25% | [3] 14.1% | [4] 19.1% | [5] 3.55% | [6] 56.7%

CCn1c(C)nc2c(N)cccc2c1=O
inactive: [1] 24.4% | [2] -4.75% | [3] -7.9% | [4] -6.6% | [5] -11% | [6] 2.75%

CCC/C(=N/NC(N)=O)c1ccco1
inactive: [1] -2.85% | [2] -1.55% | [3] -8.15% | [4] -2.25% | [5] -1.7% | [6] -0.3%

COC(=O)c1sc2ccccc2c1C
inactive: [1] -12.4% | [2] -3.6% | [3] -7.05% | [4] -54.9% | [5] -17.8% | [6] 10.7%

OCc1cccc(F)c1
inactive: [1] -15.4% | [2] -42.6% | [3] -31.4% | [4] 8.1% | [5] -21.4% | [6] -5.35%

N#CC(/C(CCCC(=O)Nc1cccc([N+](=O)[O-])c1)=N/NC(=O)c1cc2ccccc2cc1O)c1ccccc1 (stereo not given)
inactive: [1] 41.4% | [2] 41.4% | [3] -17.2% | [4] 9.4% | [5] 36.8% | [6] 38%

CSc1ccc(NC(=O)Nc2cc(C(C)C)ccc2C)cc1
inactive: [1] 0.6% | [2] 38.4% | [3] 13.9% | [4] -18% | [5] 43.2% | [6] 28.2%

CCCCCCCc1cc(=O)[nH]c(=S)[nH]1
inactive: [1] 4.05% | [2] -4.9% | [3] 0.5% | [4] -10.8% | [5] 11.3% | [6] -5.4%
